In one assay the target is Albumin (Bos taurus) (UniProt P02769). The experiment in a line: bovine serum albumin binders on microarray, profiling panel, artefact control for SMM control protein annotation, biochemical, small-molecule microarray, Alexa647 label, 635/667 nm fluorescence (AID 1118).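 Note: score merges 667 nm emission intensity and signal-to-noise per printed compound spot.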 Particulars: BSA-A647 binding, fluorescence 635 nm, higher = more signal.
Assay [1] is described as follows: small-molecule microarray binders of probe aXIP, primary screen, biochemical, NeuroSMM set, 635/667 nm fluorescence (AID 1119).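 Note: probe is the protein aXip251-270 applied at 1 µg/mL to compound-printed slides; binding of probe to printed compounds measured as 667 nm fluorescence plus signal to noise.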 Particulars: higher = more signal, called active from +8 up or from −8 down.
The nature of assay [2]: small-molecule binders of probe aNOTCH3, primary screen, biochemical, small-molecule microarray, 635/667 nm fluorescence (AID 1120).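 Note: probe is a biotin-tagged antibody raised against NOTCH3 rather than NOTCH3 protein; score merges spot fluorescence near 667 nm with spot signal to noise.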 Particulars: higher = more signal.
A short description of assay [3]: small-molecule binders of probe aNOTCH2, primary screen, biochemical, small-molecule microarray, 635/667 nm fluorescence (AID 1121).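 Note: score merges feature fluorescence read at 667 nm with its signal to noise.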 Particulars: higher = more signal.
The target of assay [4] is Carbonic anhydrase 2 (Homo sapiens) (UniProt P00918). Briefly: CAII small-molecule binders, profiling panel, biochemical, small-molecule microarray, Alexa647-labelled CAII (AID 1122). Particulars: CAII-A647 binding fluorescence, higher = more signal.
Assay [5] in a line: COS7 lysate on small-molecule microarray, probe aHis, 635 nm (AID 1123).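 Note: z-score combines 667nm fluorescence intensity with signal-to-noise per printed compound spot.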 As to conditions: COS7 cell lysate, fluorescence, higher = more signal.
Assay [6] can be described thus: compound binding in COS7 lysate, probe aLAP1, primary screen, cell lysate, small-molecule microarray (AID 1124).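 Note: lysate comes from COS7 cells expressing LAP1 and is applied at 0.3 µg/mL; score merges spot fluorescence near 667 nm with signal-to-noise over triplicate slides.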 As to conditions: probe aLAP1, fluorescence, higher = more signal.
The next assay deals with Sam68 (KHDRBS1). Briefly: Sam68 small-molecule binders, primary screen, biochemical, small-molecule microarray, 635 nm fluorescence (AID 1125).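 Note: score merges 667 nm channel intensity with signal to noise over triplicate slides.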 Particulars: small-molecule microarray binding, higher = more signal.
The subject of assay [7] is Chordin-like protein 2 (CHRDL2). Briefly: CHRDL2 small-molecule binders, primary screen, biochemical, small-molecule microarray, 635 nm fluorescence (AID 1126).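 Note: printed compound slides probed with Chrdl2 protein at 4 µg/mL for 1 h at 4 C; score merges 667 nm emission intensity with signal to noise over three replicate slides.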 Particulars: small-molecule microarray binding, fluorescence 635 nm; higher = more signal.
The target in assay [8] is Concanavalin-A (Canavalia ensiformis) (UniProt P02866). The experiment in a line: ConA small-molecule binders, primary screen, artefact control for SMM control protein annotation, biochemical, small-molecule microarray, Alexa647 label, 635 nm (AID 1127).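 Note: z combines 667 nm emission intensity with signal-to-noise across three replicate slides.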 As to conditions: ConA-A647 binding fluorescence, higher = more signal.
Sequence of Concanavalin-A (Canavalia ensiformis) (P02866 whole entry, looked up): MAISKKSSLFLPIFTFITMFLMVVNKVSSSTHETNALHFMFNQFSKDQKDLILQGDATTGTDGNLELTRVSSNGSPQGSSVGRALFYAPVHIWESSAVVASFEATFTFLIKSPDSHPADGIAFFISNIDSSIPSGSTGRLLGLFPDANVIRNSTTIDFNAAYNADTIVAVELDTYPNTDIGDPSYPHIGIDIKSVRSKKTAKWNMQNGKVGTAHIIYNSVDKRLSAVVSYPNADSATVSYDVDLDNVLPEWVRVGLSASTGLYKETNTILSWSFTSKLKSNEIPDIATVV
The nature of assay [9]: anti-His antibody binders, primary screen, artefact control for SMM control protein annotation, biochemical, small-molecule microarray, 635 nm fluorescence (AID 1128).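 Note: score merges feature fluorescence with signal-to-noise for each printed compound spot.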 Particulars: anti-His Alexa647 antibody binding, higher = more signal.
The test system of assay [10] is Human papillomavirus type 1a E7 protein (residues 1-88). Briefly: HPV1a E7 small-molecule binders, primary screen, biochemical, small-molecule microarray, residues 1-88, 635 nm (AID 1129). Particulars: small-molecule microarray binding, fluorescence 635 nm; higher = more signal.
Assay [11] has as its target Focal adhesion kinase 1 (Homo sapiens) (UniProt Q05397). Briefly: small-molecule microarray binders of FAK, primary screen, biochemical, 635/667 nm fluorescence, BSA, DTT (AID 1130).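 Note: composite of spot emission at 667 nm and signal to noise over triplicate slides.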 Particulars: PTK2 binding, 635 nm fluorescence, higher = more signal.
The test system of assay [12] is Fibrinogen (Alexa647-labelled). The experiment in a line: fibrinogen binders on compound microarrays, profiling panel, artefact control for SMM control-protein annotation, biochemical, small-molecule microarray, 635/667 nm fluorescence (AID 1131).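 Note: z-score merges 667 nm fluorescence with per-spot signal-to-noise over triplicate slides.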 As to conditions: fibrinogen-A647 binding fluorescence, higher = more signal.
The target in assay [13] is Follistatin (Homo sapiens) (UniProt P19883). Briefly: follistatin binders on small-molecule microarrays, primary screen, biochemical, small-molecule microarray, 635/667 nm fluorescence (AID 1132). As to conditions: FST binding, 635 nm fluorescence, higher = more signal.
Sequence of Follistatin (Homo sapiens) (P19883 whole entry, looked up): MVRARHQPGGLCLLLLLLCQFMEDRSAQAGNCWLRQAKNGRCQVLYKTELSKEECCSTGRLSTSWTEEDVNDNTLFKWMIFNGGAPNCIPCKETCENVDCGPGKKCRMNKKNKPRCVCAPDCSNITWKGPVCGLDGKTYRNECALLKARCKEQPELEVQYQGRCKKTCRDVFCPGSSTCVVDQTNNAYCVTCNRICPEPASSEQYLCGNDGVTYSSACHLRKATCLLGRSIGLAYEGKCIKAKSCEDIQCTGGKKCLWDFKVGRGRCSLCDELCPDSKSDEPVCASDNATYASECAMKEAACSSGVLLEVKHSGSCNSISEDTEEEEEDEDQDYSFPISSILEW
Assay [14] addresses Fibroblast growth factor 2 (Homo sapiens) (UniProt P09038). The experiment in a line: FGF2 binders on small-molecule microarrays, primary screen, biochemical, small-molecule microarray, 635/667 nm fluorescence (AID 1133). Particulars: small-molecule microarray binding, FGF2, fluorescence 635/667; higher = more signal.
A short description of assay [15]: mitochondrial membrane potential change in A549 cells, profiling panel, cell-based, JC-1 fluorescence, basal, 24 h, 100 nL (AID 1138).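 Note: A549 lung adenocarcinoma cells under basal conditions with no added stimulus; test concentration not given here.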 As to conditions: higher = more signal.
A further assay has as its system Lefty1. Briefly: Lefty1 binders on small-molecule microarrays, primary screen, biochemical, small-molecule microarray, 635/667 nm fluorescence (AID 1139). As to conditions: small-molecule microarray binding, fluorescence 635/667; higher = more signal.
In assay [16] the test system is wheat germ agglutinin (Triticum aestivum), Alexa647-labelled. Briefly: wheat germ agglutinin binders on compound microarrays, profiling panel, artefact control for SMM control-protein annotation, biochemical, small-molecule microarray, 635/667 nm fluorescence (AID 1140).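 Note: score merges 667 nm feature emission with signal to noise over triplicate slides.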 Particulars: WGA-A647 binding, 635 nm fluorescence, higher = more signal.
Assay [17] addresses Luciferin 4-monooxygenase (Photinus pyralis) (UniProt P08659). The experiment in a line: firefly luciferase enzyme inhibitors, primary screen, biochemical, luminescence, purified enzyme, 2006 set (AID 1141).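 Note: cell-free assay with purified firefly luciferase at 100 ng per well in PBS; test concentration not given here.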 As to conditions: SteadyGlo luminescence, 30 min, higher = more signal, called active from +8 up or from −8 down.

Activity calls are given as the source filed them.

Sequence of Albumin (Bos taurus) (P02769 whole entry, looked up): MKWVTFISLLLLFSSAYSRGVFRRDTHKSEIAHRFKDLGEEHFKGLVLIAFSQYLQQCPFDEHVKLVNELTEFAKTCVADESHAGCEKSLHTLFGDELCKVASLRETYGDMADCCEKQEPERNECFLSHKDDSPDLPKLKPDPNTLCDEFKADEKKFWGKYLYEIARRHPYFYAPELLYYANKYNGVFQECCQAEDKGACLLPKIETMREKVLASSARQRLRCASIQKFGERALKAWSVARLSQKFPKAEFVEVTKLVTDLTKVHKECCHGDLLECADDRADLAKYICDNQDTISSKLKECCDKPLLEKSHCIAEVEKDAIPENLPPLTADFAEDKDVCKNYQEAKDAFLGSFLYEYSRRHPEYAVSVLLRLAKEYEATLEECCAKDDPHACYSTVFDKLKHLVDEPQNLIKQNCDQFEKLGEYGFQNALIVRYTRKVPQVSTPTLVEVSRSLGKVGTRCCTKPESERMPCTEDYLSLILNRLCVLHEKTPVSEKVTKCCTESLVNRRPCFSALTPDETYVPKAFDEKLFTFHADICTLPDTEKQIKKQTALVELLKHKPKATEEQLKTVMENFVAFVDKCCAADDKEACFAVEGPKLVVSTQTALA
Sequence of Fibroblast growth factor 2 (Homo sapiens) (P09038 whole entry, looked up): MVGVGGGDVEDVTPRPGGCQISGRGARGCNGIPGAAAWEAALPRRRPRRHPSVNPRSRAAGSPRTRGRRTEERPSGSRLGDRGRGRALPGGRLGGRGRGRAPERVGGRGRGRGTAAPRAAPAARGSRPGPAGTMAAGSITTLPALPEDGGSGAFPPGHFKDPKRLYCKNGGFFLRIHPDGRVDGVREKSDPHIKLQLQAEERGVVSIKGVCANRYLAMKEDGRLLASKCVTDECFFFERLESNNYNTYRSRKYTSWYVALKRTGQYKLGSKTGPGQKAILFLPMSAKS
Sequence of Luciferin 4-monooxygenase (Photinus pyralis) (P08659 whole entry, looked up): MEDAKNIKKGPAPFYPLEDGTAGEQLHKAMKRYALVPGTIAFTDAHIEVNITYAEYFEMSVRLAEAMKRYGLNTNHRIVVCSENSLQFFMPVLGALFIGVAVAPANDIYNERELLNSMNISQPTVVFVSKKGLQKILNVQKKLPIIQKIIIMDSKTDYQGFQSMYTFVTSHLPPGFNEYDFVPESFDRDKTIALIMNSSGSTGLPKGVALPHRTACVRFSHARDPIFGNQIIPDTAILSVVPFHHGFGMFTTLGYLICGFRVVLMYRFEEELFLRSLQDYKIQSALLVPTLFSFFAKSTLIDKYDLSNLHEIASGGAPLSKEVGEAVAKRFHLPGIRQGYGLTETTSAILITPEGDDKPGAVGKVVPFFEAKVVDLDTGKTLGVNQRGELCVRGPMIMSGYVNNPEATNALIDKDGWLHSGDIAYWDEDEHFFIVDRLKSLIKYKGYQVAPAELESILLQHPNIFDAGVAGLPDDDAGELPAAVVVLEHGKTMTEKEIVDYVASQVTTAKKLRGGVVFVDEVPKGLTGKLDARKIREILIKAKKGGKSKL
Sequence of Focal adhesion kinase 1 (Homo sapiens) (Q05397 whole entry, looked up): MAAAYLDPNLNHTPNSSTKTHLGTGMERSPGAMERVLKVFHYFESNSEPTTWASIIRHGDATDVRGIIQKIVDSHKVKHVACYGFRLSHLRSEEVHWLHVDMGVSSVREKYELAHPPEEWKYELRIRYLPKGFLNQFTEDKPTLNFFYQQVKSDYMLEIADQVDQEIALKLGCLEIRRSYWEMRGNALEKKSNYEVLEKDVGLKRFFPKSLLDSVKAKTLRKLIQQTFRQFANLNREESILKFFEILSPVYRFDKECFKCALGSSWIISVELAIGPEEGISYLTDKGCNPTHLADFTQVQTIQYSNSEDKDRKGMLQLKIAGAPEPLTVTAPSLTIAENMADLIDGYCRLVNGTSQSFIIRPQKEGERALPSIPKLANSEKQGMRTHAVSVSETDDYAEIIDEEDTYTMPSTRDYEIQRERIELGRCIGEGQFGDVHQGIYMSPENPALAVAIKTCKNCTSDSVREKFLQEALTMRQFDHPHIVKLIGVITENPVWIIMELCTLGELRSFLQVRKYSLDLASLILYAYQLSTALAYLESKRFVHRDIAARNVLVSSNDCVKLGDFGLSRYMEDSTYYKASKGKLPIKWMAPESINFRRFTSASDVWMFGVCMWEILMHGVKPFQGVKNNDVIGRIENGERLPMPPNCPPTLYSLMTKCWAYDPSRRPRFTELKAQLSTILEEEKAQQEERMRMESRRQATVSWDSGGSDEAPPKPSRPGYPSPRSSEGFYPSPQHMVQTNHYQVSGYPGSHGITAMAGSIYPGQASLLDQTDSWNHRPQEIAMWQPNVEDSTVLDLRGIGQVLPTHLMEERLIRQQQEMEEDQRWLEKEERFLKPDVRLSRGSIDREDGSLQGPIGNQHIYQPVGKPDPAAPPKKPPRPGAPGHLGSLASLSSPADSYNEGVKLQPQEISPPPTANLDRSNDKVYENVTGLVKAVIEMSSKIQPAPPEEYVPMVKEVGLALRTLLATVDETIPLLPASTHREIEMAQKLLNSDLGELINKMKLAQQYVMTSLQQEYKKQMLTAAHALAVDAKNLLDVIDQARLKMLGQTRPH

As for `CCOC(=O)[C@H](CC(C)C)NC(=O)CCC1CC(OC(=O)NCCc2ccc(F)cc2)CC2(CCCC(COC(=O)NCCCN3CCCC3=O)O2)O1` (stereo not given in full), the composite z-score is 0.353 with Albumin (Bos taurus); -0.179 in [2]; -0.0839 in assay [3]; 0.325 in [4]; 0.619 in assay [5]; 0.16 in assay [6]. The composite z-score with Sam68 (KHDRBS1) is 0.883; in assay [7], 0.473; in assay [8], 0.0423; in assay [9], 0.969; in assay [10] it was 0.635; in [11] it was 0.0501. The composite z-score in [12] stood at 0.958; in assay [13], 1.25; in assay [14], 0.304; with Lefty1, 0.766; in assay [16], 0.205. Moreover, the composite Z-score in [1] was 0.0886 (inactive). Besides, the z-score was -0.114 in [15] and 0.564 (inactive) in assay [17].
On to `CC(C)(C)N1C(=O)[C@H]2[C@H]3[C@H](O)[C@H](O)CC(=NNC(=O)OCc4ccccc4)[C@H]3CC[C@H]2C1=O`, for which the composite z-score was -0.316 with Albumin (Bos taurus); -0.0071 in assay [2]; -0.075 in assay [3]; 0.158 in assay [4]; 0.447 in assay [5]; -0.0026 in assay [6]. For the same molecule, the composite z-score in the assay with Sam68 (KHDRBS1) came to 1.1; in [7], 0.303; in [8], 0.275; in assay [9], 0.758; in assay [10], 0.848; in [11] it was 0.0507. For the same molecule, the composite z-score in assay [12] stood at 1.03; in assay [13] it was 0.963; in [14] it was 0.491; with Lefty1, 1.43; in assay [16], 0.525. Further, in [1], the composite Z-score was 0.175 (inactive). The z-score in assay [15] is -1.08; in assay [17], 0.944 (inactive).
For the molecule `COc1ccc(COC(=O)NN=C2C[C@@H](O)[C@@H](O)[C@@H]3[C@@H]4C(=O)N([C@@H](C)c5ccccc5)C(=O)[C@@H]4CC[C@@H]23)cc1`, the composite z-score with Albumin (Bos taurus) was 0.274; in assay [2], -0.0697; in assay [3], 0.0318; in assay [4], 0.171; in [5], -0.211; in assay [6] it was 0.131. Moreover, the composite z-score with Sam68 (KHDRBS1) was -0.196; in [7], 0.448; in [8], 0.162; in assay [9], -0.253; in assay [10] it was 0.661; in assay [11], -0.313. The composite z-score in assay [12] came to 0.373; in assay [13], 0.244; in [14], 0.272; in the assay with Lefty1, 0.244; in assay [16] it was 0.242. For the same molecule, the composite Z-score in assay [1] is -0.228 (inactive). For the same molecule, the z-score in [15] was -0.304; in [17], 0.447 (inactive).
Turning to `COC(=O)[C@@H]1CC[C@H](C)[C@@H](c2ccc(Br)cc2)N1`, the composite z-score in the assay with Albumin (Bos taurus) was -0.109; in assay [2] it was 0.086; in assay [3], 0.0037; in assay [4], 0.665; in [5] it was 0.878; in [6], -0.243. In addition, the composite z-score in the assay with Sam68 (KHDRBS1) was -1.39; in assay [7] it was 0.322; in assay [8] it was -0.197; in assay [9], 0.426; in assay [10] it was -1.3; in [11], 1.38. The composite z-score is 0.102 in [12]; -0.291 in [13]; -0.21 in assay [14]; -0.04 with Lefty1; -0.197 in assay [16]. Moreover, the composite Z-score in [1] was 1.22 (inactive). The z-score in assay [15] was 0.0492; in [17], -0.464 (inactive).
As to `COc1ccc(OC[C@@H]2CC3[C@@H](c4ccc(Br)cc4)[C@H](C)CC[C@H]3C(=O)O2)cc1` (stereo not given in full), the composite z-score with Albumin (Bos taurus) is 0.733; in [2], -0.023; in assay [3], -0.18; in assay [4] it was -0.117; in assay [5] it was -0.037; in assay [6] it was 0.196. Moreover, the composite z-score in the assay with Sam68 (KHDRBS1) was -0.218; in assay [7], 0.584; in [8], -0.758; in assay [9], -1.08; in assay [10] it was -0.291; in assay [11], -0.0102. Further, the composite z-score in assay [12] was 0.563; in assay [13], 0.57; in [14], 0.29; in the assay with Lefty1, 0.74; in [16], 0.282. Moreover, the composite Z-score in assay [1] is -0.644 (inactive). In addition, the z-score in assay [15] was -0.296; in [17] it was 0.294 (inactive).

The values are drawn from PubChem BioAssay.
